High-throughput results as filed in PubChem.
Compounds with a hit are over-represented: about 1.3% of the library has one in this group of screens.
HTR5A ag ctr: counter-screen for OPRM1-OPRD1 agonists: human HTR5A agonism; 340,000 tested, 0.61% active; AID 504692; activation, % at 9.3 µM; P47898; HTR5A agonist assay, luminescence, cell-based; in the data active = activation mostly above about 9.5%, no sharp cut-off; inactive = mostly below about 7.6%
OPRM1-OPRD1 ag: OPRM1-OPRD1 heterodimerization agonism; P35372+P41143; cells, luminescence; activation, % at 9.3 µM; 340,000 tested, 0.3% active; in the data active = activation above about 18%
Target sequence (P35372 whole entry, looked up): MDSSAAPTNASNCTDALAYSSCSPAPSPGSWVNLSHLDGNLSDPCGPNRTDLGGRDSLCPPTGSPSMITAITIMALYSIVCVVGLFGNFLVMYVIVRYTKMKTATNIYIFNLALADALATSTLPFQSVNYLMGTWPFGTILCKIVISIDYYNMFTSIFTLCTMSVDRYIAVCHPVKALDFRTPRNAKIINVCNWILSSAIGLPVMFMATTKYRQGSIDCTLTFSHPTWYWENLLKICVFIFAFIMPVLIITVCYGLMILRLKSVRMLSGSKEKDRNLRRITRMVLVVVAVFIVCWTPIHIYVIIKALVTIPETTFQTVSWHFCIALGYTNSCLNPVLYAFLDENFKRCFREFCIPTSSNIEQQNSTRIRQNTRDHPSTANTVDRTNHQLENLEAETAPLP
Target sequence (P41143 whole entry, looked up): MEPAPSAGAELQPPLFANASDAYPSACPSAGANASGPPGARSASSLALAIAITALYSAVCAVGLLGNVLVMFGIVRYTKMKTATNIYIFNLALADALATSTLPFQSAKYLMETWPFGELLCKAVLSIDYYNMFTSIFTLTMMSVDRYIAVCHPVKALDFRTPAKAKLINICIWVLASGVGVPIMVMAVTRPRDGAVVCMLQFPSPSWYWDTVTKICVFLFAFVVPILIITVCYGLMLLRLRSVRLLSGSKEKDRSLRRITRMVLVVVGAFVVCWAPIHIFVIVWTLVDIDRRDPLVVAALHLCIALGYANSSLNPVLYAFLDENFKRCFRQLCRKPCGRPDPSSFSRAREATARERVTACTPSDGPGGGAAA
Yeast superoxide: caloric restriction mimetics inhibiting age-related superoxide in yeast; S. cerevisiae aged cells, superoxide DHE fluorescence; active compounds read low; superoxide response (% of plate mean), % at 10 µM; 330,000 tested, 0.18% active;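 active = superoxide response under a set limit, about three screen SD below normal, cut at about 65% in these data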;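 note: yeast aged for seven days with compound at 30 °C before DHE staining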
PvdQ acylase: blocks Pseudomonas aeruginosa PvdQ acylase activity. purified PvdQ acylase, fluorescence plate reader. inhibition, % at 10 µM. 340,000 tested, 0.063% active. AID 488965; in the data active = inhibition above about 30%, passing the limit was not always enough
OPRM1-OPRD1 inv: mu-delta opioid heterodimer inverse agonism; cell-based MOR-DOR heterodimer luminescence; inhibition, % at 9.3 µM; 340,000 tested, 0.21% active; AID 504357; in the data active = inhibition above about 22%, passing the limit was not always enough
HTR5A inv ag: HTR5A inverse agonism, opioid heterodimer counter-screen; HTR5A cell line, luminescence; inhibition, % at 9.3 µM; P47898; 340,000 tested, 0.083% active; in the data active = inhibition mostly above about 23%, no sharp cut-off; inactive = mostly below about 18%
CR mimetic CP: yeast aging superoxide inhibition, cherry pick confirmation; superoxide response (% of plate), % at 10 µM; S. cerevisiae aging, superoxide DHE fluorescence; active compounds read low; AID 434994; 850 tested, 1% active; shares compounds with Yeast superoxide;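 active = superoxide signal below 65% of the plate average of sample wells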;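 note: cells aged with compound for 7 days at 30 degrees C before staining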
DHE fluor count: counter-screen for compounds affecting DHE oxidation and fluorescence in yeast; AID 435000; 850 tested, under 10 active; shares compounds with Yeast superoxide; fluorescence response, % at 10 µM; S. cerevisiae BY4741, flow cytometry; active compounds read low;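 active = fluorescence response below 15%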;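 note: lower means stronger quenching of DHE signal or ROS scavenging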
Of the large screens only hits and unclear results are named; the others gave an inactive call (follow-up assays come after a bar, where shown).

O=c1c(Cc2c(F)cccc2Cl)c(O)ccn1CCCn1ccnc1	none
Cc1cc(=O)oc2c(CN(C)Cc3ccccc3)c(O)ccc12	none
COc1ccc(CCNC(=O)CNS(=O)(=O)c2ccc(N(C)C)c([N+](=O)[O-])c2)cc1OC	Yeast superoxide 65 | CR mimetic CP inactive | DHE fluor count inactive
C=CCNC(=O)C1CC(=O)N(c2ccc(OCC(=O)Nc3ccc(CC)cc3)cc2)C1 (stereo unspecified)	Yeast superoxide 58 | CR mimetic CP inactive | DHE fluor count inactive
CCN1C(=O)/C(=C/C=C2/Sc3ccc4ccccc4c3N2CCO)SC1=S	none
COc1ccc(CCC(=O)NCCOc2ccc(C)cc2)cc1	Yeast superoxide 39 | CR mimetic CP inactive | DHE fluor count inactive
c1ccc2[nH]c3cc4ncnc4cc3nc2c1	Yeast superoxide 40 | CR mimetic CP 47 | DHE fluor count inactive
CCOc1ccc(-c2nc(CS(=O)(=O)CC(=O)NCc3ccc(F)cc3)c(C)o2)cc1	none
NS(=O)(=O)c1ccc(S(=O)(=O)c2ccccc2)nc1	Yeast superoxide 64 (no result: HTR5A ag ctr, OPRM1-OPRD1 ag, PvdQ acylase, OPRM1-OPRD1 inv, HTR5A inv ag) | CR mimetic CP inactive | DHE fluor count inactive
CCOC(=O)N1CCN(CC(=O)Nc2sc(CC)cc2C(=O)c2ccc(OC)cc2)CC1	Yeast superoxide 58 | CR mimetic CP inactive | DHE fluor count inactive
Cc1cc(O)c2/c(=N\N)c(-c3csc(C)n3)coc2c1	none
Cc1ccc(CNCCCSc2ncccn2)cc1	none
Cn1c(CN2CCCC2)nc2cc(NC(=O)c3ccc(Cl)cc3)ccc21	none
CCN(CC)S(=O)(=O)c1ccc(N2CCCC2)c(NC(=O)Cc2ccccc2)c1	Yeast superoxide 40 | CR mimetic CP inactive | DHE fluor count inactive
CCCNC(=O)[C@@H]1CCCN1C(=O)C1CCN(S(=O)(=O)c2ccc(C)cc2)CC1	Yeast superoxide 64 | CR mimetic CP inactive | DHE fluor count inactive
O=C1C(=O)N(CC(=O)N2CCCC2)c2ccccc21	none
CCc1c(C)nc2c(-c3ccccc3)c(-c3ccccc3)[nH]n2c1=O	none | CR mimetic CP inactive | DHE fluor count inactive
COc1ccc(C2=NN(CN3C(=O)C(=O)c4ccccc43)C(c3cccc([N+](=O)[O-])c3)C2)cc1 (stereo unspecified)	none
COC(=O)CN(c1ccccc1)S(=O)(=O)c1ccccc1	none | CR mimetic CP inactive | DHE fluor count inactive
CSCCC(NS(=O)(=O)c1ccc(C)cc1)C(=O)N1CCN(C(C)=O)CC1 (stereo unspecified)	none
COc1ccc2nc(-c3ccccc3)cc(C(=O)OCC(=O)NC3CC3)c2c1	none (no result: Yeast superoxide)
CC1CCN(CCC(=O)Nc2ccc3c(c2)OCCO3)CC1	Yeast superoxide 63 (no result: HTR5A ag ctr, OPRM1-OPRD1 ag, PvdQ acylase, OPRM1-OPRD1 inv, HTR5A inv ag) | CR mimetic CP inactive | DHE fluor count inactive
Cc1ccc(/C=N/NC(=O)c2nnn(-c3nonc3N)c2CNc2ccccc2)cc1	Yeast superoxide 65 | CR mimetic CP inactive | DHE fluor count inactive
O=C(NCCNCCO)C1(C(F)(F)F)C/C(=C\CCO)CCCO1 (stereo unspecified)	none
Cc1[nH]nc(-c2ccc(OCc3cnn(-c4ccccc4)c3)cc2O)c1Oc1ccc(F)cc1	none
COc1ccc2sc3ccccc3c(=O)c2c1	none
O=C(OCc1c(F)cccc1Cl)c1cnc2ccccc2n1	Yeast superoxide 54 | CR mimetic CP inactive | DHE fluor count inactive
CCCc1nnc(NC(=O)CCC(=O)N2CCC(Cc3ccccc3)CC2)s1	none
O=C1OC(c2ccccc2)(c2ccccc2)c2ccccc21	none (no result: Yeast superoxide)
CCOc1ccc(S(=O)(=O)N(C)c2ccc(OCC(=O)N3CCOCC3)cc2)cc1	none
COc1ccc(N/N=C(\C#N)C(N)=O)cc1	Yeast superoxide 48 | CR mimetic CP inactive | DHE fluor count inactive
O=C(CN1CCN(c2ccccn2)CC1)Nc1cc(F)ccc1F	none | CR mimetic CP inactive | DHE fluor count inactive
C=CCN=C(NC#N)SCCc1ccccc1	none
Cc1ccc(C(=O)N2CCN(c3cccc(Cl)c3)CC2)cc1C	none | CR mimetic CP inactive | DHE fluor count inactive
O=C(N/N=C/c1ccco1)c1[nH]ncc1Br	Yeast superoxide 61 | CR mimetic CP inactive | DHE fluor count inactive
COC(=O)CN(c1ccc(C)cc1)S(=O)(=O)c1ccc(F)cc1	Yeast superoxide 50 | CR mimetic CP inactive | DHE fluor count inactive
COCCn1c(SCC(=O)Nc2cc(C)cc(C)c2)nc2ccccc2c1=O	none
CCn1cc([N+](=O)[O-])c(C(=O)N2N=C(c3ccc4ccccc4c3)CC2c2ccccc2O)n1 (stereo unspecified)	none
CCN(CC(=O)Nc1ccccc1-c1ccccc1)Cc1nc2ccccc2c(=O)[nH]1	none
CC(C)=C1SC(N2CCN(Cc3ccccc3)CC2)=NC1=O	none
CCCNC(=O)c1ccc2c(=O)c(O)c(-c3ccc(Cl)c([N+](=O)[O-])c3)[nH]c2c1	Yeast superoxide 64 | CR mimetic CP inactive | DHE fluor count inactive
COc1ccc(OC)c(CNC(=O)CCS(=O)(=O)c2ccc3c(c2)oc(=O)n3C)c1	none
C[C@]12CCC3C(CC[C@H]4CCCC[C@]34C)C1CC[C@@]2(O)CNCCO (stereo partly specified)	none | CR mimetic CP inactive | DHE fluor count inactive
O=Nc1c2cc3ccccc3[nH]c-2c2ccccc12	none (no result: Yeast superoxide)
CC(NC(=O)c1ccccc1)C(=O)NC1CCCc2ccccc21 (stereo unspecified)	none (no result: Yeast superoxide)
O=C(O)c1ccc(-n2nnnc2SCc2ccccc2Br)cc1	none
CCC1(c2ccccc2)NC(=O)N(CC(=O)Nc2ccc(S(N)(=O)=O)cc2)C1=O (stereo unspecified)	none
COc1ccc(OCCNC(=O)c2ccccc2Cl)cc1	Yeast superoxide 64 | CR mimetic CP inactive | DHE fluor count inactive
CC1(c2cccc3ccccc23)OC(=O)c2ccccc21 (stereo unspecified)	none (no result: Yeast superoxide)
CCN(c1ccc(OC)cc1)S(=O)(=O)c1cc(-c2cc(C)no2)ccc1OC	Yeast superoxide 63 | CR mimetic CP inactive | DHE fluor count inactive
C/C(=N\NC(=O)c1ccccc1F)c1cccc(NC(=O)c2ccc(C)cc2)c1	none
CC(=O)OCCN(Cc1ccccc1)Cc1ccc2c(c1)OCO2	Yeast superoxide 64 | CR mimetic CP inactive | DHE fluor count inactive
CCOC(=O)NC(=O)/C(C#N)=N\Nc1cccc(Cl)c1	none
